Screens deposited in PubChem by The Scripps Research Institute Molecular Screening Center.
Hits are enriched below; roughly 2.6% of the tested compounds scored in any of these assays.
BaF3 tox = parental Ba/F3 viability inhibition as JAK2V617F counter-screen. AID 1486. CellTiter-Glo ATP luminescence. inhibition, % at 5.6 µM. hit rate 1.1% among 220,000;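 active = inhibition above a per-campaign cutoff, the mean inhibition of all tested compounds plus 3 SD, cut at about 27% in these data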;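 also: 0% = DMSO wells and 100% = JAK Inhibitor I control wells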
KLF5 inh = suppresses KLF5 promoter-driven expression. inhibition, % at 5 µM. DLD-1 KLF5 promoter-luciferase reporter, luminescence. AID 1700. hit rate 0.23% among 290,000;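 active = inhibition above a per-plate limit of that plate's mean compound inhibition plus 3 SD, cut at about 60% in these data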;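 also: 0% = DMSO wells and 100% = LY294002 at 200 µM; higher means less KLF5 promoter-driven luciferase light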
DNA FID counter = counter-screen for HCV NS3 helicase inhibitors: DNA intercalator displacement. inhibition, % at 7.9 µM. hit rate 0.17% among 290,000. AID 1845. DNA fluorescent intercalator displacement, fluorescence; in the data active = inhibition above about 37%;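 also: 0% = vehicle and 100% = reference compound; higher means more ethidium bromide displaced from hairpin DNA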
GPR7 antag = antagonists of human GPR7 (neuropeptides B/W receptor 1). P48145. GPR7-expressing cells, fluorescence antagonist assay. inhibition, % at 4.4 µM. hit rate 1.1% among 290,000. AID 1861; in the data active = inhibition above about 16%, passing the limit was not always enough;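 also: cells stimulated with the agonist NPW; 0% = agonist with vehicle and 100% = vehicle without agonist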
Target sequence (P48145 whole entry, looked up): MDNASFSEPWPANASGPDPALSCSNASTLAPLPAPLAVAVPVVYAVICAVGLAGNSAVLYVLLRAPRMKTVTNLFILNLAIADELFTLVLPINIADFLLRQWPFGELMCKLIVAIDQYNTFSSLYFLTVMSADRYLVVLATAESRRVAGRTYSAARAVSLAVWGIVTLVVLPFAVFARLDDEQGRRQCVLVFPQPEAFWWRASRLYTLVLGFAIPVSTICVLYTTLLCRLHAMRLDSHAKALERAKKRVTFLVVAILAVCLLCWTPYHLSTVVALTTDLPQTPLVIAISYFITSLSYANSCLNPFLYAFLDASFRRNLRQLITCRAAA
Ba/F3 V617F tox = lowers viability of Ba/F3 cells expressing EpoR and JAK2V617F. ATP luminescence. inhibition, % at 5.6 µM. hit rate 1.1% among 220,000. AID 1446;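 active = inhibition above the campaign mean plus 3 SD over all tested compounds, cut at about 24% in these data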;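 also: cytokine-independent growth of Ba/F3 cells driven by EpoR plus mutant JAK2; 0% = DMSO-treated cells and 100% = JAK inhibitor I control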
IEC-6 tox = IEC-6 cytotoxicity, counter-screen for KLF5 inhibitors | luminescence viability | inhibition, % at 5 µM | hit rate 0.78% among 290,000 | AID 1825;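 also: 0% = plate median of test compound wells and 100% = cytotoxic reference compound wells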
IEC-6 tox confirm = IEC-6 cytotoxicity, confirmation assay; shares compounds with IEC-6 tox; hit rate 63% among 1,900; AID 1907; inhibition, % at 5 µM; IEC-6 rat intestinal epithelial viability, luminescence;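 also: 0% = vehicle and 100% = reference cytotoxic drug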
* marks the source's active call; other numbers are inactive results; · = no result shown. Rule as the data show it, unless noted: active = inhibition above about 22%; inactive = the rest.

SMILES | BaF3 tox | KLF5 inh | DNA FID counter | GPR7 antag | Ba/F3 V617F tox | IEC-6 tox | IEC-6 tox confirm
COc1cc2c(cc1OC)C(C)N(C(=O)c1cc(Cl)nc(Cl)c1)CC2 (configuration not stated) | · | 43 | -23 | 10 | · | 39* | 12
N=c1ccn2c(n1)OC1C(O)C(CO)OC12 (configuration not stated) | 80* | 24 | 1 | -3 | 75* | 92* | 72*
CCn1c(SCC(=O)O)nnc1-c1ccc(S(=O)(=O)N2CCCC2)cc1 | · | 15 | -9 | 3 | · | -4 | ·
Cc1ccccc1NC(=O)c1nc(S(C)(=O)=O)ncc1Cl | · | 4 | 0 | 4 | · | 40* | 15
O=C(CCn1c(=O)oc2ccccc21)Nc1ccc(N2CCOCC2)cc1 | · | -14 | -11 | -3 | · | -8 | ·
Cc1ccc(C(=O)O/N=C(\N)c2ccccn2)cc1 | · | 38 | -15 | 7 | · | 6 | ·
Nc1ccn([C@@H]2CS[C@H](CO)O2)c(=O)n1 | -5 | -32 | 4 | -9 | -2 | -2 | ·
O=S(=O)(c1ccc(F)cc1)N1CCN(CC(O)COc2ccccc2F)CC1 (configuration not stated) | · | -21 | -13 | 23 | · | -7 | ·
Cc1cc(NC(=O)COC(=O)COc2cccc3c2OC(C)(C)C3)no1 | 5 | -16 | -6 | 5 | 0 | -1 | ·
CCN(CC)CCOc1ccc2c(c1)C(=NO)c1cc(OCCN(CC)CC)ccc1-2 | 19 | 4 | 90* | 19 | 18 | 37* | 21
COC(=O)Nc1ccc(S(=O)(=O)N2c3ccccc3CCC2C)cc1 (configuration not stated) | 41* | 31 | -10 | 14 | 57* | 48* | 53*
Cc1cnc(NC(=O)COc2cccc3c2OC(C)(C)C3)s1 | 11 | 42 | -20 | -8 | 6 | 30* | 34*
CC1=C/C(=N\NC(=S)Nc2cccnc2)CC(C)(C)C1 | 7 | -8 | -11 | -8 | 8 | 29* | 59*
COc1ccc(/C=C2\CN(Cc3ccccc3)C/C(=C\c3ccc(OC)c(O)c3)C2=O)cc1O | · | 25 | -17 | 3 | · | 33* | 15
COc1ccc(C(=O)/C=C/c2ccccc2)c(OC)c1 | -9 | -80 | -10 | -7 | -5 | -2 | ·
Cc1ccc(C(=O)OCn2ncc(Cl)c(Cl)c2=O)cc1 | 56* | 8 | -1 | 7 | 39* | 44* | 56*
CC(C)C(=O)Nc1ncc(C(F)(F)F)cc1Cl | 2 | -12 | 1 | 8 | -3 | -4 | ·
O=C(Nc1ccc2c(c1)OCCO2)C(=O)c1c[nH]c2ccccc12 | · | 38 | -3 | 13 | · | 66* | 46*
c1ccc(-c2cc(N3CCCCC3)nc(-c3ccccc3)n2)cc1 | 3 | -9 | -2 | -6 | -4 | -4 | ·
C/C(=N\NC(=O)c1cccc2ccccc12)c1ccccn1 | · | 50 | -5 | -10 | · | 16 | ·
C=C(C)COc1ccc(-c2[nH]ncc2-c2ccc(OC)c(OC)c2)c(O)c1 | 66* | 51 | -21 | 3 | 81* | 62* | 57*
CCOc1c(Br)cc(CNc2ccc3c(c2)OCCO3)cc1OC | 77* | 55 | -5 | 5 | 80* | 76* | 54*
Cc1nc2cc(-c3ccc(Br)cc3)[nH]n2c(=O)c1Cl | · | -75 | -1 | -14 | · | 30* | 13
CN(c1ccccc1)S(=O)(=O)c1ccc(NC(=O)c2ccc(-c3ccccc3)cc2)cc1 | 5 | 7 | 2 | -14 | -2 | -4 | ·
CC1(C)Cc2ccccc2C(/C(=N\Nc2cccc(Cl)c2)C(N)=O)=N1 | 4 | 3 | -4 | -10 | 1 | 6 | ·
Brc1ccc2ncnc(Nc3cccc4ccccc34)c2c1 | 8 | 15 | -15 | -10 | 0 | 28* | 41*
O=c1c2oc3ccccc3c2ncn1Cc1ccccc1Cl | 5 | -18 | -6 | 18 | 2 | 37* | 26*
CCCCCC(=O)c1c(C)[nH]c(C(=O)OCC)c1C | 1 | -32 | -20 | 2 | -3 | 1 | ·
C/C(=N\NC(=O)c1ccccc1Cl)c1ccccn1 | · | 36 | -5 | -12 | · | 41* | 66*
